# SMN2 splice enh: qHTS Assay for Enhancers of SMN2 Splice Variant Expression | HEK293 SMN2-luciferase splicing reporter, luminescence, 30-36 h | Potency, µM (titrated, usually from 46.1 µM), usual class: activators | actives 2.8% (n = 210,000); note: nearly all actives have a fitted effect of over 55% in size
#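 HEK293 cells carry an SMN2 […]–luciferase reporter in which exon 7 inclusion puts luciferase in frame. Cells were plated 10-12 h before compound addition, then incubated 30-36 h at 37C. ONE-Glo luminescence was read; sodium butyrate at 4.5 mM final served as control.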
# ELG1 genotoxic: qHTS screen for small molecules that induce genotoxicity in human embryonic kidney (HEK293T) cells expressing luciferase-tagged ELG1 | actives 1.3% (n = 330,000) | Potency, µM (series often up to 46 µM), hits mostly activators | HEK293T ELG1-luciferase reporter, luminescence, 16 h; note: nearly all actives have a fitted effect of over 60% in size
#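 Step 1: seed 2,000 HEK293T ELG1-luciferase cells per well. Step 2: add compound or DMSO, incubate 16 hr at 37 °C. Step 3: ONE-Glo, 30 min at room temperature, read luminescence.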
# Luc counter: Counterscreen for Luciferase (Kinase-Glo TM) Inhibition | Luciferin 4-monooxygenase (Photuris pensylvanica), Q27757 | Kinase-Glo luciferase, ATP luminescence, 8 min | Potency, µM (top dose mostly 38.3 µM), usual class: inhibitors | actives 0.28% (n = 200,000) | AID 1379, 2008; note: nearly all actives have a fitted effect of over 60% in size
#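 Light output from Kinase-Glo luciferase with luciferin and 10 uM ATP in 50 mM imidazole pH 7.2, KCl, MgCl2, Tween 20, BSA; compound pin-delivered, 8-min ambient incubation, then luminescence read.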
# Rab9 promoter act: qHTS Assay for Rab9 Promoter Activators; Huh7 Rab9 promoter-luciferase reporter, luminescence, 24 h; Potency, µM (titrated, usually from 9.22 µM), actives largely listed as activators; actives 2.8% (n = 320,000); note: nearly all actives have a fitted effect of over 60% in size
#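 Measured in stably transfected Huh7 cells bearing a Rab9 promoter–luciferase construct: 24 h compound treatment at 37 °C, followed by luminescence detection.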
# FLuc counter: qHTS profiling assay for firefly luciferase inhibitor/activator using purifed enzyme and Km concentrations of substrates (counterscreen for miR-21 project); Luciferin 4-monooxygenase (Photinus pyralis), P08659; purified FLuc, Km substrates, luminescence inhibition; Potency, µM (doses to about 57.5 µM), usual class: inhibitors; actives 6.9% (n = 360,000); note: nearly all actives have a fitted effect of over 55% in size
# Target sequence (P08659 whole entry, looked up): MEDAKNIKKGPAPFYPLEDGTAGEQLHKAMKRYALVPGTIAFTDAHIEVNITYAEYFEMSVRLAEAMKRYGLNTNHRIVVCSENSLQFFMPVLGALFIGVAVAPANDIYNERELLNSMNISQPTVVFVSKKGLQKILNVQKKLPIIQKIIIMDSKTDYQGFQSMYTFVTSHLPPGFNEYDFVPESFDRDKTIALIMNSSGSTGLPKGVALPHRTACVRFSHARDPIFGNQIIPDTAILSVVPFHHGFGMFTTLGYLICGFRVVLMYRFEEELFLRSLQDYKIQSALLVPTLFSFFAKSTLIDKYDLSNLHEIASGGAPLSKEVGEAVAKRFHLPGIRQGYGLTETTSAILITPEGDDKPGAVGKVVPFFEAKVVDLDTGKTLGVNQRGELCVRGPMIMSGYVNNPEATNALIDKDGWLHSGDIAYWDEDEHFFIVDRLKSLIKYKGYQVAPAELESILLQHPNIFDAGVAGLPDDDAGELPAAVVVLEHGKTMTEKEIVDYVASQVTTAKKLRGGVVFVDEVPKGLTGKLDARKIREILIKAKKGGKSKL
#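 Biochemical qHTS of compounds, final roughly 60 µM downward over six points, against 10 nM purified firefly luciferase using Km concentrations of substrates (10 uM D-luciferin, 10 uM ATP) in Tris acetate pH 7.5 buffer; luminescence output.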
# NPC1 promoter act: qHTS Assay for NPC1 Promoter Activators; actives 2.4% (n = 320,000); Huh7 NPC1 promoter luciferase reporter, 24 h; AID 485313, 2010; Potency, µM (titrated, usually from 9.22 µM), usual class: activators; note: nearly all actives have a fitted effect of over 60% in size
#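 Cells: Huh7 expressing luciferase under the NPC1 promoter, 1500/well. Seeded 2 h, compound added, incubated 24 h at 37 °C. Luciferase reagent, 10 min ambient, then luminescence.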
# Hits are given with their value; - = inactive; ? = inconclusive; . = not tested or not shown. This is a sample that favours compounds with a hit; in the whole collection about 7.3% have one here. Calls come from the whole dose curve; as a rule, active = well fitted curve in the direction sought with a large enough effect; inconclusive = small, poorly fitted or top-dose-only effect, or another doubt; inactive = no such curve, though single readings can be large; an effect the other way counts as inactive or inconclusive.
SMILES,SMN2 splice enh,ELG1 genotoxic,Luc counter,Rab9 promoter act,FLuc counter,NPC1 promoter act
O=C(CC(c1ccco1)S(=O)(=O)c1ccccc1)c1ccccc1 (stereo unspecified),.,-,.,-,21µM,-
Nc1c(C(=O)NC2CCCC2)sc2nc(-c3cccs3)ccc12,-,?,-,-,-,-
CCc1c(C)sc(NC(=O)c2cccs2)c1C#N,11µM,?,-,?,7.6µM,?
Cc1cc(C)cc(NC(=S)NC2CC3CCCC(C2)N3C2CCCC2)c1 (stereo unspecified),.,-,-,-,-,-
O=[N+]([O-])c1ccc2sc(SCc3nc4ccccn4c3Br)nc2c1,-,-,-,-,-,-
CC(C)(C)OC(=O)CNC(=O)c1[nH]cnc1C(=O)Nc1ccc(Cl)cc1,.,-,.,-,-,-
Cc1ccccc1-c1nnc(CS(=O)(=O)c2ccccc2)o1,.,?,.,1.1µM,4.8µM,1.1µM
Cc1cc(NC(=O)NC(=O)c2ccccc2F)no1,.,?,.,3.5µM,?,?
Cc1ccc(CC(=O)Nc2ccc(C(=O)N3CCCCC3)cc2)cc1,.,-,.,-,-,-
CN(c1ccc(OCC(=O)OCC(=O)Nc2ccc(Br)cc2)cc1)S(=O)(=O)c1cccs1,-,-,-,-,-,-
Cc1cc(C(=O)CSc2nc3ccccc3c(=O)[nH]2)c(C)n1C,35µM,14µM,-,?,?,?
CCc1ccccc1N1CC(c2nc3ccccc3n2CCCCOc2ccccc2OC)CC1=O (stereo unspecified),-,.,.,.,-,.
N/C(=N\OC(=O)Nc1ccccc1)c1ncc(C(F)(F)F)cc1Cl,-,23.1µM,-,?,12µM,-
C=CCn1c(-c2cc3c(s2)CCC(CC)C3)n[nH]c1=S (stereo unspecified),-,-,-,-,30µM,-
CCCC(=O)Nc1ccc2nc(SCC(=O)Nc3ccc(N4CCOCC4)c(Cl)c3)sc2c1,-,-,-,-,3.8µM,4µM
O=C(c1csc(Nc2cccc3ccccc23)n1)N1CCCC1,.,-,.,-,-,-
COc1cccc(C2CNC3(CCCC(C)C3)c3[nH]c4ccccc4c32)c1OC (stereo unspecified),.,-,.,-,-,-
CCOC(=O)c1[nH]c(C)c(C(=O)OCC(=O)N2CCc3ccccc32)c1C,-,-,-,-,-,-
Cc1nc2ccc(NC(=O)COc3ccccc3)cc2s1,-,-,-,-,?,-
O=C(Nc1ccc2c(c1)OCCO2)Nc1ccc2c(c1)OCO2,2.51µM,?,-,0.1µM,0.953µM,0.398µM
CN(C)CCN(C(=O)c1cccs1)c1nc2cc3c(cc2s1)OCCO3,.,?,.,?,-,-
Cc1nc(-c2ccccc2)nc2[nH]ccc(=O)c12,?,?,-,?,12µM,-
N#Cc1c(NC(=S)NC(=O)c2ccccc2)sc2c1CCC2,-,?,-,?,-,-
O=C(c1ccc(-c2ccccc2Cl)o1)N1CCC1,.,?,.,?,17µM,?
Cc1ccc(-n2c(-c3cnccn3)n[nH]c2=S)c(Br)c1,.,-,-,-,-,-
SMILES,SMN2 splice enh,ELG1 genotoxic,Luc counter,Rab9 promoter act,FLuc counter,NPC1 promoter act
Cc1cc2cc3c(cc2nc1SCC(=O)O)OCCO3,-,-,-,-,-,-
COc1cccc(C2=CC(c3cccc(OC)c3OC)n3nnnc3N2)c1 (stereo unspecified),?,?,-,-,24µM,-
O=C(Nc1nc(-c2ccc(Cl)s2)cs1)c1ccccc1,-,-,-,-,27µM,-
COc1cccc(C2/C(=C(/O)c3cnn(-c4ccccc4)c3C)C(=O)C(=O)N2CCN(C)C)c1OC (stereo unspecified),-,-,-,-,-,-
O=C(N/N=C/c1cccc(OCc2ccccc2)c1)c1cccs1,-,-,-,-,13µM,-
O=C(Nc1cn(-c2ccccc2)nc1-c1cccs1)c1ccco1,-,-,-,-,16.9µM,-
CCCCC(=O)Nc1nnc(S(=O)(=O)N2CCCc3ccccc32)s1,.,-,.,-,-,-
O=C(CCCCCN1C(=O)CCC1=O)Nc1ccc2c(c1)OCCO2,-,-,-,-,-,-
CN(C)S(=O)(=O)c1ccc(Nc2ccc(-c3ccc4c(c3)OCCO4)nn2)cc1,-,-,-,-,6.7µM,-
Cc1ccc2nc(C(F)(F)F)c(C#N)c(N)c2c1,14µM,-,-,-,-,-

# High-throughput results as filed in PubChem.
